Reference: PubChem BioAssay AID1159580 (chemical genetic matrix, 2015)
Several values for one entry are separate records, joined by “and”; a condition that tells them apart may be missing. Identical values can stand only once. The whole screen tested about 5,500 compounds, of which about 2,000 (36%) were called active. Roughly 18% stayed inconclusive and do not appear here. Rule as the data show it: active = normalized growth mostly below about 0.91 (no sharp cut-off); inconclusive = no clear call, values can overlap the other calls; inactive = mostly above about 0.92. Some of the results follow.

Assay: chemical genetic growth profiling, strain panel (AID 1159580);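 also: tested at 20 µM; growth read once vehicle control cultures reached saturation at 30 °C; 1 = growth at the plate median or of vehicle wells; lower values mean less growth of the strain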
Details: growth OD

Measured: normalized growth

CN(C)c1ccc(O)c2c1C[C@H]1C[C@H]3[C@H](N(C)C)C(=O)C(C(N)=O)=C(O)[C@@]3(O)C(=O)C1=C2O
inactive: S. cerevisiae deletion strains, locus YAL013W, strain DEP1, stronger effect = lower value 0.988 | S. cerevisiae deletion strains, locus YBR021W, strain FUR4, stronger effect = lower value 0.915 | S. cerevisiae deletion strains, locus YBR229C, strain ROT2, stronger effect = lower value 0.947 | S. cerevisiae deletion strains, locus YCL029C, strain bik1, stronger effect = lower value 0.992 | S. cerevisiae deletion strains, locus YDL035C, strain GPR1, stronger effect = lower value 0.963 | S. cerevisiae deletion strains, locus YDL074C, strain BRE1, stronger effect = lower value 1 | S. cerevisiae deletion strains, locus YDL101C, strain DUN1, stronger effect = lower value 0.969 | S. cerevisiae deletion strains, locus YDL134C, strain PPH21, stronger effect = lower value 0.976 | S. cerevisiae deletion strains, locus YDL185W, strain tfp1, stronger effect = lower value 0.983 | S. cerevisiae deletion strains, locus YDL192W, strain arf1, stronger effect = lower value 0.962 | S. cerevisiae deletion strains, locus YDR101C, strain arx1, stronger effect = lower value 1 | S. cerevisiae deletion strains, locus YDR150W, strain NUM1, stronger effect = lower value 0.975 | S. cerevisiae deletion strains, locus YDR162C, strain NBP2, stronger effect = lower value 0.964 | S. cerevisiae deletion strains, locus YDR318W, strain mcm21, stronger effect = lower value 0.996 | S. cerevisiae deletion strains, locus YDR388W, stronger effect = lower value 0.997 | S. cerevisiae deletion strains, locus YDR502C, strain sam2, stronger effect = lower value 0.986 | S. cerevisiae deletion strains, locus YEL061C, strain CIN8, stronger effect = lower value 0.984 | S. cerevisiae deletion strains, locus YER110C, stronger effect = lower value 0.974 | S. cerevisiae deletion strains, locus YER155C, strain BEM2, stronger effect = lower value 1.03 | S. cerevisiae deletion strains, locus YER167W, strain BCK2, stronger effect = lower value 0.984 | S. cerevisiae deletion strains, locus YGL078C, strain dbp3, stronger effect = lower value 0.974 | S. cerevisiae deletion strains, locus YGL086W, strain mad1, stronger effect = lower value 0.98 | S. cerevisiae deletion strains, locus YGL248W, strain PDE1, stronger effect = lower value 0.974 | S. cerevisiae deletion strains, locus YGR078C, strain PAC10, stronger effect = lower value 0.966 | S. cerevisiae deletion strains, locus YGR135W, strain pre9, stronger effect = lower value 0.974 | S. cerevisiae deletion strains, locus YGR229C, strain SMI1, stronger effect = lower value 0.987 | S. cerevisiae deletion strains, locus YGR252W, strain gcn5, stronger effect = lower value 0.802 | S. cerevisiae deletion strains, locus YHR030C, strain SLT2, stronger effect = lower value 0.992 | S. cerevisiae deletion strains, locus YHR079C, strain IRE1 (second series), stronger effect = lower value 1 | S. cerevisiae deletion strains, locus YHR079C, strain IRE1, stronger effect = lower value 1.01 | S. cerevisiae deletion strains, locus YHR094C, strain hxt1, stronger effect = lower value 1.01 | S. cerevisiae deletion strains, locus YHR129C, strain ARP1, stronger effect = lower value 0.99 | S. cerevisiae deletion strains, locus YHR200W, strain rpn10, stronger effect = lower value 0.989 | S. cerevisiae deletion strains, locus YIL066C, strain RNR3, stronger effect = lower value 0.96 | S. cerevisiae deletion strains, locus YIL073C, strain SPO22, stronger effect = lower value 0.959 | S. cerevisiae deletion strains, locus YIL125W, strain kgd1, stronger effect = lower value 0.979 | S. cerevisiae deletion strains, locus YIR030C, strain dcg1, stronger effect = lower value 0.987 | S. cerevisiae deletion strains, locus YJL095W, strain BCK1, stronger effect = lower value 0.986 and 0.993 | S. cerevisiae deletion strains, locus YJL134W, strain LCB3, stronger effect = lower value 0.981 | S. cerevisiae deletion strains, locus YJL168C, strain set2, stronger effect = lower value 0.995 | S. cerevisiae deletion strains, locus YJL187C, strain SWE1 (second series), stronger effect = lower value 0.966 | S. cerevisiae deletion strains, locus YJR043C, strain POL32, stronger effect = lower value 0.992 | S. cerevisiae deletion strains, locus YJR066W, strain TOR1, stronger effect = lower value 0.941 | S. cerevisiae deletion strains, locus YJR075W, strain HOC1, stronger effect = lower value 1 | S. cerevisiae deletion strains, locus YKL009W, strain mrt4, stronger effect = lower value 0.974 | S. cerevisiae deletion strains, locus YKL068W, stronger effect = lower value 0.995 | S. cerevisiae deletion strains, locus YKL085W, strain MDH1 (second series), stronger effect = lower value 0.982 | S. cerevisiae deletion strains, locus YKL085W, strain MDH1, stronger effect = lower value 0.982 | S. cerevisiae deletion strains, locus YKL190W, strain CNB1, stronger effect = lower value 0.998 | S. cerevisiae deletion strains, locus YKR001C, strain vps1, stronger effect = lower value 0.966 | S. cerevisiae deletion strains, locus YLR039C, strain RIC1, stronger effect = lower value 0.937 | S. cerevisiae deletion strains, locus YLR058C, strain SHM2, stronger effect = lower value 0.957 | S. cerevisiae deletion strains, locus YLR102C, strain apc9, stronger effect = lower value 0.989 | S. cerevisiae deletion strains, locus YLR113W, strain HOG1, stronger effect = lower value 1.01 | S. cerevisiae deletion strains, locus YLR262C, strain YPT6, stronger effect = lower value 0.895 | S. cerevisiae deletion strains, locus YLR268W, strain sec22, stronger effect = lower value 1.04 | S. cerevisiae deletion strains, locus YLR330W, strain CHS5, stronger effect = lower value 0.989 | S. cerevisiae deletion strains, locus YLR342W, strain FKS1 (second series), stronger effect = lower value 0.851 | S. cerevisiae deletion strains, locus YLR371W, strain rom2, stronger effect = lower value 0.98 | S. cerevisiae deletion strains, locus YLR418C, strain cdc73, stronger effect = lower value 0.909 | S. cerevisiae deletion strains, locus YML016C, strain PPZ1, stronger effect = lower value 0.974 | S. cerevisiae deletion strains, locus YML032C, strain rad52, stronger effect = lower value 1 | S. cerevisiae deletion strains, locus YML124C, strain tub3, stronger effect = lower value 0.991 | S. cerevisiae deletion strains, locus YMR078C, strain ctf18, stronger effect = lower value 0.993 | S. cerevisiae deletion strains, locus YMR223W, strain ubp8, stronger effect = lower value 0.934 | S. cerevisiae deletion strains, locus YMR263W, strain SAP30, stronger effect = lower value 0.991 | S. cerevisiae deletion strains, locus YMR307W, strain GAS1, stronger effect = lower value 0.879 | S. cerevisiae deletion strains, locus YNL067W, strain RPL9B, stronger effect = lower value 1 | S. cerevisiae deletion strains, locus YNL128W, strain TEP1, stronger effect = lower value 0.922 | S. cerevisiae deletion strains, locus YNL153C, strain GIM3, stronger effect = lower value 0.985 | S. cerevisiae deletion strains, locus YNL183C, strain NPR1, stronger effect = lower value 0.968 | S. cerevisiae deletion strains, locus YNL233W, strain BNI4, stronger effect = lower value 1 | S. cerevisiae deletion strains, locus YNL250W, strain rad50, stronger effect = lower value 0.975 | S. cerevisiae deletion strains, locus YNL271C, strain bni1, stronger effect = lower value 0.989 | S. cerevisiae deletion strains, locus YNL298W, strain CLA4, stronger effect = lower value 0.987 | S. cerevisiae deletion strains, locus YNL307C, strain MCK1, stronger effect = lower value 0.997 | S. cerevisiae deletion strains, locus YNL322C, strain KRE1, stronger effect = lower value 0.993 | S. cerevisiae deletion strains, locus YNR052C, strain pop2, stronger effect = lower value 0.978 | S. cerevisiae deletion strains, locus YOL006C, strain TOP1, stronger effect = lower value 0.887 | S. cerevisiae deletion strains, locus YOL012C, strain htz1 0.571 | S. cerevisiae deletion strains, locus YOL147C, strain pex11, stronger effect = lower value 0.994 | S. cerevisiae deletion strains, locus YOR061W, strain CKA2, stronger effect = lower value 0.967 | S. cerevisiae deletion strains, locus YOR069W, strain VPS5, stronger effect = lower value 0.985 | S. cerevisiae deletion strains, locus YOR136W, strain idh2, stronger effect = lower value 0.978 | S. cerevisiae deletion strains, locus YOR144C, strain elg1, stronger effect = lower value 0.996 | S. cerevisiae deletion strains, locus YOR184W, strain ser1, stronger effect = lower value 0.985 | S. cerevisiae deletion strains, locus YOR231W, strain MKK1, stronger effect = lower value 1.01 | S. cerevisiae deletion strains, locus YOR316C, strain cot1, stronger effect = lower value 0.998 | S. cerevisiae deletion strains, locus YPL055C, strain LGE1, stronger effect = lower value 0.958 | S. cerevisiae deletion strains, locus YPL241C, strain CIN2, stronger effect = lower value 0.981 | S. cerevisiae deletion strains, locus YPL256C, strain CLN2, stronger effect = lower value 1.01 | S. cerevisiae deletion strains, locus YPR119W, strain clb2, stronger effect = lower value 0.996 | S. cerevisiae deletion strains, locus YPR141C, strain kar3, stronger effect = lower value 0.997 | S. cerevisiae deletion strains, locus YPR163C, strain tif3, stronger effect = lower value 0.99 | S. cerevisiae deletion strains, locus YPR167C, strain met16, stronger effect = lower value 1 | S. cerevisiae deletion strains, strain wtn01, stronger effect = lower value 1.02 | S. cerevisiae strains, strain wild type, stronger effect = lower value 0.981
